According to PubChem BioAssay AID504374 (National Center for Advancing Translational Sciences (NCATS), 2011):
Hit rate of the full screen: of about 1,500 compounds, about 100 (6.7%) were called active. Roughly 7% stayed inconclusive and do not appear here. This is one part of a sample in which actives are shown more often than they occur. Unmarked numbers belong to inactive results. Calls follow the shape of the dose curve; as a rule, active = well fitted inhibition curve with a large enough effect; inconclusive = small, poorly fitted or top-dose-only effect, or effect the other way; inactive = flat fitted curve, though single readings scatter.

The molecules below were run against Runt-related transcription factor 1 (Homo sapiens) + Core-binding factor subunit beta (Homo sapiens) (UniProt Q01196+Q13951) (assay: qHTS Assay for Compounds Blocking the Interaction Between CBF-beta and RUNX1 for the Treatment of Acute Myeloid Leukemia: Hit Validation). Details: AlphaScreen CBFb-His/RUNX1-biotin binding; series mostly up to 59.8 µM; activity, negative = inhibition: at the top concentration.
Method in brief: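 AlphaScreen proximity assay: His-tagged CBF-beta and biotinylated RUNX1 (30 nM each) preincubated 20 min, then compound 15 min, then nickel and streptavidin beads 90 min, all at room temperature; signal read at […]em 440 nm.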
% is scaled to controls: 0 for no effect and ±100 for the full control effect; potency is read from the fitted curve at half-maximal effect.
Also: nearly all actives have a fitted effect of over 60% in size.

Sequence of Runt-related transcription factor 1 (Homo sapiens) + Core-binding factor subunit beta (Homo sapiens) (Q01196 whole entry, looked up): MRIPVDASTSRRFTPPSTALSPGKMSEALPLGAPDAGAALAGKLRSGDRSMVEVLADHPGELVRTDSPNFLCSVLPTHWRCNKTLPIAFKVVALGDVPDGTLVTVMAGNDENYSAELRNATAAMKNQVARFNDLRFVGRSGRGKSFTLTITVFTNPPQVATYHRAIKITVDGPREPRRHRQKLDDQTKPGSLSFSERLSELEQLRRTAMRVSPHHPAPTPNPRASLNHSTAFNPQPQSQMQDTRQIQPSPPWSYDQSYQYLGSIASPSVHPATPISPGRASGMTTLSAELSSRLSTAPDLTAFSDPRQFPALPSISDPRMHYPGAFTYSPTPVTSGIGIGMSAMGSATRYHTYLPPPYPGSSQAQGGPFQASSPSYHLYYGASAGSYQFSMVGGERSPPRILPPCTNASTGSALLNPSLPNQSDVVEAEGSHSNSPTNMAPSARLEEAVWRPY
Sequence of Runt-related transcription factor 1 (Homo sapiens) + Core-binding factor subunit beta (Homo sapiens) (Q13951 whole entry, looked up): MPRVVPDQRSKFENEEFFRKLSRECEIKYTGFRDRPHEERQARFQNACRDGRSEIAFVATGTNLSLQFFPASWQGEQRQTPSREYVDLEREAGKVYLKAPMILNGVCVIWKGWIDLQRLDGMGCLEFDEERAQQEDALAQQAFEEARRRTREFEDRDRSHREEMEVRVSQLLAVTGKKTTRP

Row | Structure (SMILES) | activity, negative = inhibition [%] | Potency
1 | Cc1ccc(NC(=O)CSc2n[nH]c(N)n2)cc1S(=O)(=O)N1CCOCC1 | -1.46 | –
2 | COc1ccccc1NC(=O)OCC#CCOC(=O)Nc1ccccc1OC | 9.79 | –
3 | Cc1oc(S(=O)(=O)N(C)C)cc1C(=O)Nc1ccc(Cl)cc1 | -5.12 | –
4 | Cc1cc2nc3ccc(=[N+](C)C)cc-3sc2cc1N | – | 6.31 µM (active)
5 | CSc1ccc(C(=O)NCC(=O)O)cc1[N+](=O)[O-] | -1.02 | –
6 | CCOC(=O)N1CCC(NS(=O)(=O)c2ccccc2)CC1 | -16.1 | –
7 | CC(C)N(CCn1cnc2c([nH]c3ccccc32)c1=O)C(C)C | 1.42 | –
8 | O=[N+]([O-])c1ccc2c(c1)S(=O)c1ccccc1-2 (stereo not drawn) | -4.82 | –
9 | Nc1nc(-c2ccccc2)c(N=Nc2cccc3ccccc23)s1 | – | 1.94 µM (active)
10 | Cn1c(-c2ccc3ccccc3n2)[n+](C)c2ccccc21 | -16.8 | –
11 | CCOC(=O)N1CCC(NC(=O)CCCC(=O)O)CC1 | 6.93 | –
12 | Cc1nnn(C23C[C@@H]4C[C@@H](CC(C(=O)N5CCN(c6ccccc6)CC5)(C4)C2)C3)n1 | -5.35 | –
13 | c1ccc(-c2ccccn2)nc1 | – | 7.94 µM (active)
14 | CCOC(=O)c1nn(-c2ccc([N+](=O)[O-])cc2)cc1O | -0.376 | –
15 | C/C(Cc1nnn(-c2cc(C)on2)n1)=N\O | -0.472 | –
16 | Cc1ccc(Cn2c(N/N=C/c3ccncc3)nc3c2c(=O)n(C)c(=O)n3C)cc1 | -3.34 | –
17 | COc1ccc(-n2c(=S)[nH]c(=O)c3cccnc32)cc1 | -1.85 | –
18 | COc1ccc2c(C)cc(C)nc2n1 | 6.91 | –
19 | Cc1oc(S(=O)(=O)N2CCCC2)cc1C(=O)Nc1ccc(F)cc1 | -4.36 | –
20 | CC(C)(C)c1ccc(NC(=O)c2ccsc2)cc1 | 6.68 | –

Row | Structure (SMILES) | activity, negative = inhibition [%] | Potency
21 | CC(C)(C)OC(=O)N1CCCN(C(=O)Nc2ccccc2)CC1 | 0.141 | –
22 | Cc1cccc(C(=O)N/C(=C\c2ccc(C)o2)C(=O)O)c1 | -12.8 | –
23 | CC(C)CC1C2C(=O)N(c3ccccc3)C(=O)C2ON1c1ccccc1 (stereo not drawn) | 0.251 | –
24 | CC(=O)c1cc(O)c2ccccc2c1O | -21.8 | –
25 | CCOc1ccc(NC(=O)Nc2cc(C(C)C)c(O)cc2C)cc1 | -2.87 | –
26 | CCNC(=O)COC(=O)c1cc(S(=O)(=O)N2CCCCC2)ccc1C | -10.6 | –
27 | O=C(O[C@@H]1OC2COC(=O)c3cc(O)c(O)c(O)c3-c3c(cc(O)c(O)c3O)C(=O)O[C@@H]([C@H]1O)[C@@H]2O)c1cc(O)c(O)c(O)c1 | – | 0.224 µM (active)
28 | CC1=[N+](C)N(c2ccccc2)C(=O)C1N=C/C=C/c1ccccc1 (stereo not drawn) | 7.59 | –
29 | CSc1nc2cc(S(=O)(=O)N3CCCCC3)ccc2s1 | -1.3 | –
30 | CNC(=O)Nc1cc(NC(=O)NC)cc(C(F)(F)F)c1 | -3.15 | –
31 | Cc1cc(N2CCOCC2)n2ncc(-c3ccc(Cl)cc3)c2n1 | -1.58 | –
32 | Cc1ccccc1NC(=S)Nc1ccccn1 | 1.57 | –
33 | Cc1[nH]ncc1-c1ccccc1Cl | 2.43 | –
34 | O=c1oc2c(O)c(O)cc3c(=O)oc4c(O)c(O)cc1c4c23 | – | 0.158 µM (active)
35 | CCc1c(C#N)sc(C(N)=O)c1CC | -3.2 | –
36 | C=C(C)C(=O)Nc1cccnc1Oc1ccc(F)cc1 | -1.27 | –
37 | Cc1onc(-c2c(F)cccc2Cl)c1C(=O)N1CCSCC1 | -1.82 | –
38 | O=S(=O)(c1ccc2nc(-c3ccco3)c(-c3ccco3)nc2c1)N1CCOCC1 | – | 5.46 µM (active)
39 | O=C(/C=C/c1ccc(O)c(O)c1)c1ccccc1O | -28.7 | –
40 | Cc1cc(C)n2cnnc2n1 | -3.07 | –

Row | Structure (SMILES) | activity, negative = inhibition [%] | Potency
41 | O=C(O)C[C@@H]1C(=O)O[C@@H]2C(COC(=O)c3cc(O)c(O)c(O)c3)O[C@@H](OC(=O)c3cc(O)c(O)c(O)c3)[C@@H](OC(=O)c3cc(O)c(O)c4c3[C@H]1[C@H](O)C(=O)O4)[C@H]2OC(=O)c1cc(O)c(O)c(O)c1 (stereo partly drawn) | – | 0.0316 µM (active)
42 | NNC(=O)c1ccc(COCC(F)(F)C(F)F)cc1 | -1.86 | –
43 | c1ccc(-c2nnc(N3CCN(c4ccccc4)CC3)nc2-c2ccccc2)cc1 | -7.28 | –
44 | COc1ccc(-c2nnsc2N2C(=O)c3ccccc3C2=O)cc1 | -3.86 | –
45 | CCOC(=O)N1CCC(NS(=O)(=O)c2ccc(C)c(Cl)c2)CC1 | -2.28 | –
46 | NC[C@@H](O)c1ccc(O)c(O)c1 | – | 2.82 µM (active)
47 | CC(=O)C1C(=O)CC(c2ccc(Cl)cc2)CC1=O (stereo not drawn) | -0.716 | –
48 | CCOP(=O)(c1ccc(N(C)C)cc1)C(O)c1cccnc1 (stereo not drawn) | -3.85 | –
49 | S=C(N/N=C/c1cccc2ccccc12)Nc1cccc(Cl)c1 | -12.9 | –
50 | CCN(CC)C(=S)SSC(=S)N(CC)CC | – | 0.794 µM (active)
51 | COc1ccc(C(=O)/C=C/Nc2cc(C)ccn2)cc1 | -3.04 | –
52 | O=[N+]([O-])c1ccccc1CSc1ccccn1 | 1.85 | –
53 | S=c1[nH]ccn1-c1ccccc1Cl | -10.1 | –
54 | CCc1cccc(NC(=O)CCCCCC2NC(=O)NC2C)c1 (stereo not drawn) | – | 0.447 µM (active)
55 | COc1ccc(C(=O)NC(=S)Nc2ccc(CN3CCOCC3)cc2)cc1 | -11.1 | –
56 | Oc1ccc(/C=N/NC(=S)Nc2cccnc2)c(O)c1 | – | 1.58 µM (active)
57 | COc1ccc2[nH]c(=O)c(CN(C(=O)c3cccnc3)c3ccc(C)cc3C)cc2c1 | -3.33 | –
58 | COc1ccccc1C1CCN(C(=O)c2ccco2)CC1 | -1.76 | –
